Assay outcomes as filed in PubChem.
An excerpt weighted towards active compounds, which were near 4.2% of everything screened.
NALP3 yeast inh – inhibitors of NALP3 inflammasome in yeast. Yeast reconstituted NLRP3/ASC/caspase-1, beta-gal luminescence, 24 h. inhibition, % at 10 µM. 330,000 compounds, 0.39% hits. AID 2825;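 active = inhibition of 50% or more; inactive = inhibition below 50%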
NALP1 inh – inhibitors of NALP1 inflammasome in yeast; 280,000 compounds, 0.61% hits; inhibition, % at 10 µM; S. cerevisiae NALP1/ASC/caspase-1 growth, X-gal OD620, 72 h; in the data active = inhibition mostly above about 24%, no sharp cut-off; inactive = mostly below about 32%
tim23-1 inh – tim23-1 yeast growth inhibition | S. cerevisiae tim23-1 growth, BacTiter-Glo luminescence, 24 h | 330,000 compounds, 1.3% hits | AID 463212 | inhibition, % at 20 µM;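 active = growth inhibition of the mutant yeast at or above 50%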;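 note: temperature-sensitive mutant grown at 25 °C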
tim10-1 inh – inhibits growth of tim10-1 mutant yeast; S. cerevisiae tim10-1 ts strain growth, BacTiter-Glo, 24 h; inhibition, % at 20 µM; 330,000 compounds, 2.2% hits;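 active = inhibition of at least 40%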;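 note: mutant grown at 25 °C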
V-ATPase pHluor – regulators of yeast V-ATPase proton transport. S. cerevisiae, pHLuorin cytosolic pH fluorescence. response, % at 10 µM. 350,000 compounds, 0.37% hits; in the data active = response mostly above about 7.3%, no sharp cut-off; inactive = mostly below about 5.4%; note: actives read high
TIM10 inh – TIM10 yeast growth inhibition. S. cerevisiae TIM10 strain growth, BacTiter-Glo luminescence, 24 h. inhibition, % at 10 µM. 330,000 compounds, 1.4% hits. AID 463195;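 active = inhibition of 40% or more at the single tested concentration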;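 note: wild-type TIM10 isogenic control strain grown at permissive 25 °C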
VATPase regulator – regulators of yeast V-ATPase proton transport. 980 compounds, 2% hits. shares compounds with V-ATPase pHluor. response, % at 10 µM. S. cerevisiae pHLuorin cytosolic pH. AID 602197; in the data active = response above about 24%
Of the large screens only hits and unclear results are named; the others gave an inactive call (follow-up assays come after a bar, where shown).

COc1ccccc1CNC(=O)c1oc2ccc(S(=O)(=O)N3CCCC3)cc2c1C	V-ATPase pHluor 7.2 | VATPase regulator inactive
CC1CCN(c2nc(-c3ccc(F)cc3)cc(C(F)(F)F)n2)CC1	V-ATPase pHluor 8.6 | VATPase regulator inactive
CCCCCCSc1cccc(-c2nc3ccc(Cl)cn3c2NCc2ccccc2)c1	none (no result: NALP1 inh)
c1ccc(Cn2nnnc2CN2CCN(Cc3ccc4c(c3)OCO4)CC2)cc1	V-ATPase pHluor 6.8 | VATPase regulator inactive
CC(C)C(NC(=O)c1ccccc1NC(=O)c1ccccc1)C(=O)NCCCn1ccnc1 (stereo not drawn)	V-ATPase pHluor 9.5 | VATPase regulator inactive
Cc1ccc(NC(=O)CCS(=O)(=O)c2cccc3nonc23)cc1	none
CCCC1SCC(C)(C)NC1=O (stereo not drawn)	none (no result: NALP3 yeast inh, NALP1 inh, tim23-1 inh, tim10-1 inh, TIM10 inh)
CC(=O)c1c(C)[nH]c(C(=O)NCc2cccc(Cl)c2)c1C	V-ATPase pHluor 9.6 | VATPase regulator inactive
COCCNC(=S)N(CCc1c(C)[nH]c2ccccc12)Cc1ccco1	V-ATPase pHluor 10.7 | VATPase regulator inactive
COc1ccccc1NC(=O)/C(=C/c1cccc([N+](=O)[O-])c1)c1ccccc1	none
CN(Cc1cccc(F)c1)C(=O)c1ccc2c(=O)n3c(nc2c1)CCC3	none
CCc1ccc(/C(C)=N/NC(=O)CNC(=O)/C=C/c2ccco2)cc1	V-ATPase pHluor 24.7 (no result: NALP1 inh) | VATPase regulator inactive
CCNc1nnc(CCn2nc(C)c(Br)c2C)s1	V-ATPase pHluor 18 | VATPase regulator inactive
O=C(NCCc1c[nH]c2ccccc12)C1CCC(=O)N(CCc2cccc(F)c2)C1 (stereo not drawn)	V-ATPase pHluor 11 | VATPase regulator inactive
CC1CCCC(NC(=S)Nc2cccc(S(=O)(=O)N(C)C)c2)C1C (stereo not drawn)	V-ATPase pHluor 8.2 | VATPase regulator inactive
Cc1cc(C)c(C(=O)/C=C/c2ccc3c(c2)OCO3)c(=O)[nH]1	none
CN(C)c1ccc(C=C2C=Cc3ccccc32)cc1	V-ATPase pHluor 12.2 (no result: NALP3 yeast inh, NALP1 inh, tim23-1 inh, tim10-1 inh, TIM10 inh) | VATPase regulator inactive
Clc1ccc(C2Nc3cccc4cccc(c34)N2)cc1	none
O=C1C=C(c2ccc(C(=O)O)cc2)C[C@@H](c2ccc(F)cc2)C1	V-ATPase pHluor 9.7 (no result: NALP1 inh) | VATPase regulator inactive
CCOc1ncccc1C(=O)Nc1nc(C(C)(C)C)cs1	V-ATPase pHluor 9.4 | VATPase regulator inactive
CCOc1ccc(S(=O)(=O)NCCC(=O)N(C)CC(=O)Nc2ccc(N3CCOCC3)cc2)cc1	none (no result: NALP1 inh)
Cc1cc(C(=O)Nc2cccc(C(=O)O)c2)c(C)o1	none
Cc1cc(=O)n2nc(N3CCC(C(=O)NCCc4ccc(Cl)cc4)CC3)sc2n1	none
COc1ccc(C)cc1S(=O)(=O)NCCN1CCOCC1	none
CCCCn1c(N)c(N(CC(C)C)C(=O)CC2OC(=O)c3ccccc32)c(=O)[nH]c1=O (stereo not drawn)	V-ATPase pHluor 11 (no result: NALP1 inh) | VATPase regulator inactive
COCc1nc2sc(C)c(C)c2c(=O)[nH]1	V-ATPase pHluor 12 | VATPase regulator inactive
NC1=NC(=O)/C(=C/c2ccc(Br)cc2)S1	none
Cc1cc(C)c2nc(NNC(=O)c3cc(=O)c4ccccc4o3)sc2c1	none
Cc1c(Cl)c(C(=O)N2CCCCCC2)nn1C	none
O=C(OCC(=O)N1N=C(c2ccc(Cl)cc2)CC1c1ccco1)c1cccnc1 (stereo not drawn)	none (no result: NALP1 inh)
COc1cccc(CNC(=O)CCCCCNC(=O)N2CCn3c2nc2ccccc23)c1	none
CC(C)CC(=O)N1CCN(C(=O)c2ccc(-c3ccccc3)cc2)CC1	none
Cc1cc(NC(=O)CCC(=O)N(CC(=O)NC2CCCC2)Cc2ccc3c(c2)OCO3)no1	V-ATPase pHluor 9.7 | VATPase regulator inactive
CCN(CC)c1ccc(S(=O)(=O)N2CCCCC2)cc1NC(=O)CSCc1c(C)noc1C	V-ATPase pHluor 10 (no result: NALP3 yeast inh, NALP1 inh, tim23-1 inh, tim10-1 inh, TIM10 inh) | VATPase regulator inactive
O=S(N1CCCCC1)C12CC3CC(CC(C3)C1)C2 (stereo not drawn)	V-ATPase pHluor 14.5 | VATPase regulator inactive
N#Cc1cc2c(=O)n3ccccc3nc2n(-c2ccccc2Cl)c1=O	none
O=C(CN(C(=O)CCC(=O)Nc1nccs1)c1cccc(F)c1)NCCc1ccccc1	none
CCc1ccc(-c2ccc3nnc(SCC(N)=O)n3n2)cc1	none
O=C1C2CCCCN2C(=O)N1CCN1CCN(c2cccc(Cl)c2)CC1 (stereo not drawn)	V-ATPase pHluor 6.3 (no result: NALP3 yeast inh, NALP1 inh, tim23-1 inh, tim10-1 inh, TIM10 inh) | VATPase regulator inactive
NNC(=O)CNc1ccccc1Cl	V-ATPase pHluor 8.4 | VATPase regulator inactive
COc1cc(CNCc2ccc(OC)c(OC)c2OC)cc(OC)c1	V-ATPase pHluor 12.2 | VATPase regulator inactive
CCc1ccccc1-n1nnnc1SCC(=O)Nc1ccc(N2CCN(C)CC2)cc1	none
O=C(NCCCN1CCCCCC1)c1ccc(CS(=O)(=O)Cc2ccccc2F)o1	none (no result: NALP3 yeast inh, tim23-1 inh, tim10-1 inh, TIM10 inh)
CC(c1ccccc1)C1C(C#N)=C(N)OC2=C1C(=O)CC(C)(C)C2 (stereo not drawn)	V-ATPase pHluor 11 | VATPase regulator inactive
CCCCn1c(=O)c(C(=O)OCC)c(O)c2ccccc21	V-ATPase pHluor 9.8 | VATPase regulator inactive
COc1ccc(-n2nnnc2CNC(=O)c2c(-c3ccccc3Cl)noc2C)cc1	none (no result: NALP3 yeast inh, NALP1 inh, tim23-1 inh, tim10-1 inh, TIM10 inh)
O=C1/C(=C/c2cccs2)SC(=S)N1N1CCOCC1	none
COC(=O)c1ccccc1S(=O)(=O)NNC(=O)c1nn(C)c(=O)c2ccccc12	none (no result: NALP1 inh)
O=c1c(O)c(-c2cc(O)c(O)c(O)c2)oc2cc(O)cc(O)c12	none (no result: NALP1 inh)
COc1cc(NC(=O)Cn2cnc3c(NCc4ccccc4)ncnc32)cc(OC)c1OC	V-ATPase pHluor 11 (no result: NALP3 yeast inh, NALP1 inh) | VATPase regulator inactive
CC(C)[C@H](NC(N)=O)C(=O)Nc1ccc(F)c(Cl)c1	none
CCOC(=O)c1c(C)[nH]c(C(=O)COC(=O)c2cnc(C)cn2)c1C	V-ATPase pHluor 11 | VATPase regulator inactive
COc1cc(/C=N/NC(=O)CN2CCCCC2)ccc1OCc1ccccc1	V-ATPase pHluor 9.6 | VATPase regulator inactive
NC(N)=NN=C1c2ccccc2-c2ccccc21	V-ATPase pHluor 201 | VATPase regulator inactive
CC(C)CNC(=O)c1c2c(nc3ccccc13)-c1ccccc1CC2	none
O=C1CCNc2ccc(-c3ccccc3)cc21	none
Nc1cccc(P(=O)(c2ccccc2)c2ccccc2)c1	V-ATPase pHluor 9.6 | VATPase regulator inactive
